HCMV antiviral = inhibitors of human cytomegalovirus. HFF cells, HCMV-luciferase reporter, 72 h; stronger effect = lower value. activity change, negative = inhibition, % at 57.5 µM. 410,000 compounds, 4.5% hits. AID 1259415; in the data active = activity change below about -60%; inconclusive = no clear call, values can overlap the other calls; inactive = above about -39%
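Inhibition of viral replication was scored as loss of reporter luminescence in HFFs infected with HCMV-luciferase (MOI 1 PFU/cell) for 72 h; compounds tested at 2 doses, normalized to buffer and Salinomycin controls.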
LASV entry inh = Lassa virus entry inhibition; Lassa virus pseudotype entry inhibition, cell reporter; Potency, µM (titrated, usually from 37.9 µM), for inactives: at the highest dose activity change, negative = inhibition, actives largely listed as inhibitors; 300,000 compounds, 1.2% hits; AID 540256; calls by dose curve; tested in HEK293 cells; also: potency is read from the fitted curve at half-maximal effect; nearly all actives have a fitted effect of over 50% in size
VACV mCherry inh = inhibitors of vaccinia virus infection (mCherry reporter signal); Vaccinia virus mCherry reporter infection, fluorescence; Potency, µM (highest dose often 36.5 µM), without a hit: at the top dose activity change, negative = inhibition, most hits filed as inhibitors; 310,000 compounds, 0.63% hits; AID 720579; calls by dose curve; tested in A549 cells; also: potency is read from the fitted curve at half-maximal effect; nearly all actives have a fitted effect of over 35% in size
HCV inh = inhibitors of hepatitis C virus infection. Potency, µM (highest dose often 41.8 µM), for inactives: top-dose activity change, negative = inhibition, hits mostly inhibitors. AID 651820. Huh7.5.1 HCVcc-Cre infection, luciferase reporter, 44 h. 340,000 compounds, 3.4% hits; active = well fitted inhibition curve with a large enough effect; inconclusive = small, poorly fitted or top-dose-only effect, or another doubt; inactive = no such curve, though single readings can be large or run the other way; also: potency is read from the fitted curve at half-maximal effect
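Compounds are dispensed onto cells plated 4 h earlier at 1,000 per well, with HCVcc-Cre virus (about 0.5 moi) added next. Following 44 h of culture, luminescent signal is measured for 15 sec after 15 min with substrate at room temperature.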
MARV entry inh = Marburg virus entry inhibition | AID 540276 | Marburg virus pseudotyped entry inhibition, cell reporter | Potency, µM (doses to about 37.8 µM), for inactives: at the highest dose activity change, negative = inhibition, actives largely listed as inhibitors | 300,000 compounds, 1.8% hits; calls by dose curve; tested in HEK293 cells; also: potency is read from the fitted curve at half-maximal effect
Vaccinia Venus = vaccinia inhibition (Venus reporter). 330,000 compounds, 0.46% hits. Potency, µM (doses to about 36.5 µM), inactives show at the highest dose activity change, negative = inhibition, usual class: inhibitors. AID 720580. Vaccinia virus Venus reporter expression, fluorescence; calls by dose curve; tested in A549 cells; also: potency is read from the fitted curve at half-maximal effect; nearly all actives have a fitted effect of over 30% in size
An asterisk follows results filed as active; i = inactive; u = inconclusive; x = no result shown; [ ] = another dose, or the depositor's remark. In the library only some 7.8% were active in any assay of this set; here they are far more common. % is scaled to controls: 0 for no effect and ±100 for the full control effect.

SMILES	HCMV antiviral	LASV entry inh	VACV mCherry inh	HCV inh	MARV entry inh	Vaccinia Venus
Cc1[nH]c2ccccc2c1SCc1nnc(SCc2ccccc2)n1C	-33.0	-23.9%	-14.5%	-1.4%	u	u
CCc1nc(Nc2ccncc2)c2oc3ccccc3c2n1	-104.8*	-13.0%	u	u	u	u
O=C(CSc1ncc2c(n1)-c1ccccc1N(Cc1ccc(Cl)cc1)S2(=O)=O)c1ccccc1	12.7	15.2%[46.1 µM]	-12.6%	x	x	-3.7%
COc1ccccc1N1CCN(C(=O)c2ccc3c(c2)N(Cc2cc(C)ccc2C)C(=O)c2ccccc2S3(=O)=O)CC1	-66.8*	u	-18.1%	x	u	-19.0%
CCn1nc(C(=O)Nc2ccc(Cl)c(S(=O)(=O)N3CCOCC3)c2)c2ccccc2c1=O	-10.0	u	i	11.2µM*	-16.7%[46.1 µM]	-14.0%
O=C(Nc1cccc2cccnc12)c1cccc2ccccc12	u	-23.8%[46.1 µM]	-3.0%	u	u	-0.9%
COc1ccc(C(=O)N2CCc3ccc(NC(=O)c4ccccn4)cc3C2)cc1F	-89.5*	x	x	11.2µM*	x	x
Fc1ccccc1-n1ncc2c1ncn1nc(COc3ccc(Cl)cc3)nc21	6.1	16.3%[46.1 µM]	-12.8%	x	22.9%[46.1 µM]	-5.5%
CCCNC(=O)Cn1c(=O)n(CC2CCC(C(=O)NC)CC2)c(=O)c2sccc21 (configuration not stated)	3.4	u	-13.7%	x	x	-11.2%
Cc1cc(NC(=O)c2ccccc2Cl)ccc1NC(=O)c1ccccc1Cl	93.2	x	x	u	x	x
COc1ccc(CCNS(=O)(=O)c2ccc(F)c(C(=O)Nc3ccc(Cl)cc3)c2)cc1OC	-31.1	u	-28.5%	x	x	u
O=C(C1CC(=O)N(c2ccc3c(c2)OCCO3)C1)N1CCN(c2ccccc2O)CC1 (configuration not stated)	19.6	x	x	u	x	x
COc1cc(/C=C2/NC(=O)N(Cc3ccccc3F)C2=O)cc(OC)c1O	-32.5	u	5.01µM*	-17.0%	1.0%[46.1 µM]	-1.2%
O=C1CC(c2ccc(Br)cc2)c2c(ccc3ccccc23)N1 (configuration not stated)	8.7	-23.1%[46.1 µM]	-24.0%	x	-19.3%[46.1 µM]	-11.6%
C[C@H]1Cc2c(-c3ccccc3)nc3c(c2CO1)CN(C(=O)NCc1ccco1)CC3	x	x	x	x	9.3%[14.2 µM]	x
COc1ccc(N(C(=O)c2snc(C(N)=O)c2N)C(C(=O)NCc2ccccc2)c2ccc(O)cc2)cc1OC (configuration not stated)	-24.2	x	-10.7%	-29.8%	7.1%[46.1 µM]	-4.8%
Cc1nnnn1/C(=C\c1ccccc1)C(=O)OCC(=O)NC(C)(C)C	-13.7	-18.7%	u	-21.2%	6.31µM*	-27.6%
Cc1c(CN2CCCC(C(=O)Nc3cccc(-n4cccn4)c3)C2)cnn1C (configuration not stated)	18.2	x	x	u	x	x
CCCN1CCC(NC(=O)Nc2cc(Cl)ccc2OC)CC1	8.8	x	x	-29.9%	x	x
O=C(Nc1ccc(CN2CCCCC2)cc1)c1sc2ccccc2c1Cl	19.1	-12.9%	i	11.2µM*	u	-9.8%
CC1CCc2c(sc3ncnc(NCc4cccnc4)c23)C1 (configuration not stated)	u	-3.1%	x	25.1µM*	-0.8%	x
Cc1ccccc1-c1ccc2c(c1)COCC(=O)N2C	0.7	x	x	x	x	x
CCOC(=O)c1c(NC(=O)c2ccc(S(=O)(=O)N3CCC(C)CC3)cc2)sc2c1CCN(CC)C2	-81.8*	-1.4%[46.1 µM]	-29.2%	x	x	u
O=C(c1ccco1)N1CCN(C(=O)c2cn(-c3ccccc3)nc2-c2ccccc2)CC1	135.3	x	x	-19.3%	x	x
Cc1cc(=O)oc2cc(NC(=O)c3cc([N+](=O)[O-])ccc3N3CCOCC3)ccc12	u	x	-13.0%	10µM*	u	-5.6%

Compound activity: PubChem BioAssay, National Center for Advancing Translational Sciences (NCATS)
